# Out of some 290,000 compounds screened, about 3,000 (1%) were called active. No stated cut-off is given here; in the data, active means inhibition mostly above about 36% (no sharp cut-off); inactive means mostly below about 34%. This excerpt belongs to a sample that is enriched for actives.
# Assay: NOD1 signaling inhibitors, primary screen, cell-based, luminescence, uHTS (AID 1578);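 further: HEK-293T reporter cells stimulated with the NOD1 agonist gamma-tri-DAP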
# Settings: NOD1-driven NF-kB luciferase reporter cells, at 4 µM, active compounds read high
row,Compound,inhibition
1,Cc1onc(-c2ccccc2Cl)c1C(=O)OCC(=O)c1c(N)n(C)c(=O)n(C)c1=O,-8.2% (inactive)
2,CCCCCCC1CC(=O)NC(=S)N1 (configuration not stated),-3% (inactive)
3,O=Nc1ccc(O)c2ncccc12,19.6% (inactive)
4,C[C@@H]1NC(=O)[C@H](CCC(=O)O)NC(=O)c2cc([N+](=O)[O-])cc(F)c2NCCC[C@@H](C(N)=O)NC1=O,-18.8% (inactive)
5,COc1ccc(O)c(-c2[nH]ncc2C(=O)c2ccccc2C)c1,26.5% (inactive)
6,CCCCN=C1NN=C(c2ccc3c(c2)OCCO3)CS1,14.8% (inactive)
7,c1ccc2c(CSc3ncnc4nc[nH]c34)cccc2c1,71.3% (active)
8,COc1ccc2ccccc2c1CNCc1ccc(C)cc1,-32.1% (inactive)
9,O=C(c1cc(F)ccc1F)C1CCCN(C(=O)CCN2CCCCO2)C1 (configuration not stated),-29.2% (inactive)
10,O=Nc1c(O)n(Cc2cccc(Cl)c2)c2ccccc12,34.1% (inactive)
11,Cc1ccc(/C=N/N2CCN(C3c4ccccc4-c4ccccc43)CC2)s1,0.2% (inactive)
12,COCCn1nnnc1C(c1ccccn1)N1CCN(c2cc(Cl)ccc2C)CC1 (configuration not stated),-10.8% (inactive)
13,N#CCC(=O)Nc1ccc(C(=O)OCC(=O)NCCCc2ccccc2)cc1,5.1% (inactive)
14,OCCNc1ncnc2ccc(Br)cc12,46.1% (inactive)
15,Cc1c(C(=O)N2CCN(c3ccccc3)CC2)sc2ncnc(N3CCN(c4ccccn4)CC3)c12,27.4% (inactive)
16,C/C(=N\Nc1ccc(Cl)cc1)c1ccccn1,-119% (inactive)
17,S=C(Nc1ccccc1)N1CCN(c2ccccn2)CC1,-29.8% (inactive)
18,C/C(=N\NC(=O)c1c[nH]c2ccccc12)c1ccccn1,-30.8% (inactive)
19,O=C(NN1CCOCC1)c1ccc(Cl)cc1[N+](=O)[O-],-11.4% (inactive)
20,C=CCSc1nc(C)c(CC(=C)C)c(=O)[nH]1,-23.6% (inactive)
21,Cc1nnc(SCc2cn3ccsc3n2)n(N)c1=O,8.4% (inactive)

row,Compound,inhibition
1,O=C(CSc1nc2ccccc2c(=O)n1CCCN1CCOCC1)c1c[nH]c2ccccc12,41% (inactive)
2,Cc1c(C)c2ccc(O)c(CN3CCCC3)c2oc1=O,15.3% (inactive)
3,N#C/C(=C\c1cc([N+](=O)[O-])ccc1Cl)C(N)=O,-44.7% (inactive)
4,c1ccc(-n2ncc3c(N4CCCCC4)ncnc32)cc1,61.4% (active)
5,O=C1Nc2cc(Cl)c(Cl)cc2N(O)N1c1ccc(Cl)cc1,11.5% (inactive)
6,COc1cc(OC)c(OC)cc1/C=C/c1cc(C(F)(F)F)[nH]c(=O)n1,-1% (inactive)
7,CCCCOc1ccccc1/C=N/NC(=O)CC#N,-26.1% (inactive)
8,Cc1cc(C)cc(NC(=O)C2C3C=CC(O3)C2C(=O)O)c1 (configuration not stated),-15.9% (inactive)
9,COc1cccc2c1C(=O)c1c(O)c3c(c(O)c1C2=O)C[C@@](O)(C(C)=O)C[C@@H]3O[C@H]1C[C@H](N)[C@H](O)[C@H](C)O1,108% (active)
10,C/C(N)=C(/C#N)C(=O)COC(=O)c1cccc(O)c1,-29.6% (inactive)
11,CC(C)(C)c1cc(CN2CCC(O)CC2)cc(C(C)(C)C)c1O,36.7% (inactive)
12,CCCCn1c(SCC(=O)N2CCOCC2)nc2ccccc2c1=O,-11.7% (inactive)
13,Cc1c(C(=O)O)[nH]c2c1C(=O)CC(c1ccccc1)C2 (configuration not stated),-0.4% (inactive)
14,CNC(=O)Cc1csc2ccc(C)cc12,41.4% (active)
15,O=c1c2ccccc2cnn1Cc1ccc(Br)cc1F,-29.7% (inactive)
16,COc1cc(/C=C/C(=O)c2ccc(Cl)s2)cc(OC)c1O,76.4% (active)
17,O=C(CCC(=O)NC1CCCCCCC1)Nc1nnc(C(F)(F)F)s1,4.2% (inactive)
18,CCOC(=O)c1c(-c2ccccc2)csc1N1C(=O)Nc2ccccc2N1O,-27.8% (inactive)
19,O=C(CCl)Nc1ccc(N=Nc2ccccc2)cc1,107% (active)
20,CC(=O)n1cc(N(C(=O)CCl)c2ccc([N+](=O)[O-])cc2)c2ccccc21,38.7% (active)
21,CCN(CC)C(=O)Cn1cc(C(=O)C(=O)N2CCN(C)CC2)c2ccccc21,-22.7% (inactive)

row,Compound,inhibition
1,O=[N+]([O-])c1ccc(Nc2ccc(F)cc2)cc1,-11.9% (inactive)
2,C=CCN1C(=O)S/C(=C/c2ccc(Sc3nc4ccccc4[nH]3)o2)C1=O,71.4% (active)
3,CN1CCN(c2ncnc3c2cnn3-c2ccc(Cl)cc2)CC1,-13.8% (inactive)
4,Cc1cc(C)c2nc3nc(C)cc(C)c3c(N)c2c1,-26.5% (inactive)
5,O=C(CSc1ncccn1)Nc1ncc(C(F)(F)F)cc1Cl,-20.5% (inactive)
6,Cc1ccc(C(=O)Cn2c(C)cc(C)c(C#N)c2=O)cc1,-3.5% (inactive)
7,O=C1NN(c2ccccc2)C(=O)/C1=C\c1cccn1-c1ccc(Cl)c([N+](=O)[O-])c1,86.9% (active)
8,COc1cc(/C=N/NC(=O)c2ccc(CSc3nc4ccccc4[nH]3)cc2)ccc1O,-22.3% (inactive)
9,COc1ccc(OCCn2c(NC(=O)c3ccco3)nc3ccccc32)cc1,9.1% (inactive)
10,CCOc1ccc(-c2c(C(=O)N/N=C/c3ccco3)nnn2-c2nonc2N)cc1,-7.1% (inactive)
11,CCC(=O)Nc1cccc2c1C(=O)N(C)C2=O,83.2% (active)
12,Cc1c(Cl)c(C(=O)N2CCCc3ccccc32)nn1C,0.6% (inactive)
13,COc1ccc(CCNC(=O)CSc2nnc(CNC(=O)c3ccccc3F)o2)cc1OC,-6.3% (inactive)
14,Cc1cc(C)n(NC(=S)NC2CCCC2)c(=O)c1C#N,-10.5% (inactive)
15,Cc1ccc(CSc2nccc(-c3c(C)nc4ccccn34)n2)cc1,27% (inactive)
16,Cc1cccc(N2CCN(Cc3nc(-c4ccc(F)cc4F)oc3C)CC2)n1,-6.3% (inactive)
17,COc1ccc(CC(=O)Oc2ccc(F)cc2)cc1,-9.7% (inactive)
18,CC(/C=C/c1ccccc1)=N\NC(=O)c1ccc(Br)cc1,43.7% (inactive)
19,Cn1ncc2c(NNC(=O)c3ccc(O)cc3)ncnc21,-28% (inactive)
20,COc1cccc2c1OCC(C(=O)O)C2 (configuration not stated),-26.7% (inactive)

# From PubChem BioAssay AID1578 (Sanford-Burnham Center for Chemical Genomics, 2009)
